Measurements from PubChem BioAssay.

target: Follistatin-related protein 3 (Homo sapiens) (UniProt O95633); test: FSTL3 binders on small-molecule microarrays, primary screen, biochemical, small-molecule microarray, 635 nm fluorescence (AID 1105); details: FSTL3 binding, higher = more signal;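 also: score merges emission near 667 nm and signal to noise per printed spot across three slides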
Sequence (O95633 whole entry, looked up): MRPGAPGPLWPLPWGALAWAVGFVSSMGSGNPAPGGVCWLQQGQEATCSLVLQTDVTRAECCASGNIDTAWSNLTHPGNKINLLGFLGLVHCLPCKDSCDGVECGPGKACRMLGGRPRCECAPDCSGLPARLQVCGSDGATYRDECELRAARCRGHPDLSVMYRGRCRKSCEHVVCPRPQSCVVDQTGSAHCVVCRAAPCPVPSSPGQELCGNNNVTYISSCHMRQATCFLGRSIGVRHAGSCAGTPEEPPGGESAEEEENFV

Going from `O=C1[C@H]2[C@H]3[C@H](O)[C@H](O)CC(=NO[C@@H]4O[C@H](CO)[C@@H](O)[C@H](O)[C@H]4O)[C@H]3CC[C@H]2C(=O)N1c1ccc(F)cc1F` to `CC(C)=CCCC(C)=CCON=C1C[C@@H](O)[C@@H](O)[C@@H]2[C@@H]3C(=O)N(Cc4ccc5c(c4)OCO5)C(=O)[C@@H]3CC[C@H]12`, the composite z-score rises from 0.0345 to 0.821.

First: CCCNC(=O)OC[C@H]1O[C@H](CCON=C2c3cc(OC)ccc3O[C@H](c3cccc(OC)c3)[C@H]2O)C=C[C@@H]1Oc1ccc(OC)cc1
Second: COC(=O)[C@H](C)NC(=O)CCC1CC(OC(=O)NCc2ccc3c(c2)OCO3)CC2(CCCC(COC(=O)NCCC(C)C)O2)O1 (stereo not given in full)
The composite z-score of the first is higher: 0.54 for the first, 0.505 for the second.

Going from `O=C1[C@H]2CCn3c(=O)n(-c4ccccc4)c(=O)n3[C@H]2[C@H](O)[C@@H]2O[C@H]12` to `CC(C)=CCCC(C)=CCON=C1[C@H]2CCn3c(=O)n(-c4ccccc4)c(=O)n3[C@H]2[C@H](O)[C@@H]2O[C@H]12`, the composite z-score rises from 0.148 to 1.25.

First: O=C1[C@H]2[C@H]3[C@H](O)[C@H](O)CC(=NOCc4ccccc4)[C@H]3CC[C@H]2C(=O)N1C1CCCCC1
Second: CC(C)(C)N1C(=O)[C@H]2[C@H]3[C@H](O)[C@H](O)CC(=NOC[C@@H](O)COCc4ccco4)[C@H]3CC[C@H]2C1=O
The composite z-score of the first is higher: 0.448 for the first, -0.28 for the second.

First: COC(=O)[C@H](C)NC(=O)CC=C[C@@H](C)[C@@H]1C=C[C@H](O)[C@@H](CO)O1
Second: CC(CCN1CCCCc2nc(C)c(C)cc21)=NOC[C@@H](O)[C@H]1O[C@@H]2OC(C)(C)O[C@@H]2[C@H]1O
The composite z-score of the first is higher: 0.948 for the first, 0.718 for the second.
